Test results from PubChem BioAssay (NCI).
Values joined by “and” are separate entries in the source; they are usually repeats but may differ in a detail not shown here. Equal entries are not always repeated. This is part of a sample that, as a whole, favours compounds with a hit. Of some 83,000 tested, about 20% had one in any assay.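 Cell lines were cultured in 96-well plates, exposed to a single compound concentration, and assessed for percent growth 48 hours later.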 Active and inactive are the calls of the source.

What follows are compounds tested on SR leukemia (assay: NCI-60 one-dose screen, 48 h (100 = growth as untreated, 0 = no growth, -100 = all killed)). Conditions: 10 µM unless noted.
Method: Growth inhibition of the SR human tumor cell line is measured as a screen for anti-cancer activity. Cells are grown in 96 well plates and exposed to the test compound for 48 hours. Compounds are tested at a single concentration, which is 10^-5 M for most compounds. The reported endpoint is percent growth (GI% or GIPRCNT), where numbers from 0 - 100% represent growth inhibition, and numbers from -100% - 0 represent cell death. For example, a value of 40 represents 60% growth inhibition. A value of 0 means no net growth occurred over the course of the experiment. A value of -40 indicates 40% of cells at the beginning of the experiment died by the end of the experiment. A value of -100 means all cells are dead at the end of the experiment.
NCI-60 Human Tumor Cell Lines Screen was performed using the standard one-dose NCI protocol, which is described in more detail at https://dtp.cancer.gov/discovery_development/nci-60/default.htm.
Compounds with GIPRCNT values below 10 were considered active. Activity score was based on GIPRCNT using the following formula: […]
Score is 0 for GIPRCNT values of 100 or above, 50 for GIPRCNT values of 0, and 100 for GIPRCNT values of -100.

Compound	growth
Cc1nc2c(=O)[nH]c(=S)[nH]c2[nH]c1=O	112% (inactive)
COc1ccc(/C=N/Nc2nc3ccccc3s2)cc1	87.9% (inactive)
CCN(CC)C(=S)SCCO	92.5% (inactive)
COC(=O)C(Cc1cn(C(C)=O)c2ccccc12)P(=O)(OC)OC (stereo not given)	94.6% (inactive)
O=C(Nc1ccccc1)OCC(CN1CCCCC1)OC(=O)Nc1ccccc1 (stereo not given)	82.9% (inactive)
Cc1cc(Cl)nc(Nc2ccccc2)n1	97.7% (inactive)
O=C(O)C(Cc1ccc(OS(=O)(=O)Cc2ccccc2)cc1)NS(=O)(=O)Cc1ccccc1 (stereo not given)	100% (inactive) and 85.8% (inactive)
O=C(O)/C=C/C=C/c1ccccc1	104% (inactive) and 109% (inactive)
Nc1ccc2ccc(NS(=O)(=O)N3CCCCC3)cc2c1	6.48% (active)
CCOC(=O)NC(N)=O	90.3% (inactive) and 108% (inactive)
CCOP(C)(=O)/C(Cc1ccc(OC)c(OC)c1)=N\O (stereo not given)	105% (inactive)
CCCCCCCCCCCCCCCCC(=O)O	94.3% (inactive)
Cn1c(-c2ccccc2)cc(=O)cc1-c1ccccc1	69.5% (inactive)
CC1CC(O)CC(C)(C)C1.CC1CC(O)CC(C)(C)C1.CC1CC(O)CC(C)(C)C1.CC1CC(O)CC(C)(C)C1.[Ti] (stereo not given)	81.1% (inactive)
CS/C(=C\c1ccc(C(=O)c2ccc(C)cc2)n1C)S(C)=O (stereo not given)	30.9% [100 µM] (inactive)
O=C1C=CC(=O)N1Cc1ccco1	74.7% (inactive)
CC(=O)Nc1ccc(OC(C)=O)cc1	115% (inactive)
Cc1c(Cl)c(C)c(Cc2c(C)c(Cl)c(C)c(Cl)c2O)c(O)c1Cl	22.7% (inactive)
O=C(OCc1ccccc1)c1ccccc1	104% (inactive) and 86.5% (inactive)
COC(=O)c1nc(N)nc(C(=O)OC)c1C(=O)c1cccc2ccccc12	105% (inactive)

Compound	growth
C(=N\OCCc1ccccc1)/c1ccccn1	96.5% (inactive) and 84.3% (inactive)
O=C1c2cccnc2-c2ncccc21	120% [100 µM] (inactive)
CC(C)(C)OC(=O)c1ccc(NCc2cc(O)ccc2O)cc1	3.5% (active)
COc1ccc2oc3cc(NCCN(C)C)ccc3c(=O)c2c1	38.9% (inactive)
CC(=O)Oc1cc(C)c(OC(C)=O)c(C)c1C	118% (inactive)
NC1=NC(c2ccccc2)N=C(Nc2ccccc2)N1 (stereo not given)	2.95% (active)
O=C1C2=C(Nc3cc(Cl)ccc3N2)OC1c1c[nH]c2ccc(COc3ccccc3)cc12 (stereo not given)	85.4% (inactive)
Cc1ccc([N+](=O)[O-])cc1Br	83% (inactive)
C(#CCN1CCOCC1)CCCN1CCOCC1	124% (inactive) and 109% (inactive)
CCCC(=O)Oc1ccc2ccccc2c1	110% (inactive)
C/C=C/C(=O)OCCCCCCCCCCCC	83.4% (inactive)
OCc1ccccc1F	92.6% (inactive)
CCOc1ccc(/C=C\C(=O)O)cc1	81.6% (inactive)
Oc1ccc(O)c(-c2ccccc2)c1	4.96% (active)
COc1ccc(CCl)c(C)c1OC	105% (inactive)
Cn1c(N)c(N=O)c(=O)n(C)c1=O	92.4% (inactive) and 91.7% (inactive)
Cc1nc(Nc2ccc(Cl)cc2)c2cnn(-c3ccccc3)c2n1	101% (inactive)
O=c1[nH]c(=O)c2[nH]c(=O)[nH]c2[nH]1	114% (inactive)
Nc1nc(N)c2cc(S(=O)(=O)c3ccccc3)ccc2n1	22% (inactive) and 47.4% (inactive)
O=C(/C=C/C=C/c1ccc2c(c1)OCO2)N1CCCCC1	92.4% (inactive) and 86% (inactive)
